Results reported in PubChem BioAssay AID463173 (ICCB-Longwood Screening Facility, Harvard Medical School, 2010).
Screen size: about 52,000 compounds; about 4,300 (8.3%) were called active. The full list was thinned out, with actives kept by preference. Unmarked numbers belong to inactive results. Rule as the data show it: active = survival mostly below about 52% (no sharp cut-off); inactive = mostly above about 56%.

What follows are compounds tested on DeltatarO mutant (assay: S. aureus survival, RN4220 and DeltatarO strains – OD600, teichoic acid synthesis inhibitors, primary screen (AID 463173)). Conditions: S. aureus RN4220 wild type/DeltatarO growth, OD600, 18 h, hits give low values, screened at 18.75 µg/mL (by protocol).

SMILES	survival
CCc1ccc(NC(=O)CC2C(=O)N(c3cccc(C)c3)C(=O)N2Cc2cccs2)cc1 (stereo not given)	20% (active)
O=C(C1CCCN(S(=O)(=O)c2cccs2)C1)N1CCN(c2ccccc2F)CC1 (stereo not given)	85%
Nc1c(-c2nc(-c3ccc(F)cc3)cs2)c2ccccn2c1C(=O)c1ccc2c(c1)OCO2	89%
C=Cc1ccc(Cn2c(C(=O)O)c(CNCCc3ccccc3)c3ccc(C)cc32)cc1	92%
O=C(Nc1ccc(F)c(Cl)c1)C1CCN(c2ncccn2)CC1	63%
COc1ccc(NC2=C(c3ccccc3)C(=O)c3ccccc32)cc1Cl	116%
O=C(NCc1ccccc1)C(=O)NCC(c1cccs1)S(=O)(=O)c1ccccc1 (stereo not given)	52% (active)
O=C(CSc1ncc2c(n1)-c1cc(Cl)ccc1N(Cc1ccccc1)S2(=O)=O)NCc1ccccc1	89%
Cc1c(Cl)cccc1NC(=O)CN1C(=O)COc2ccc(S(=O)(=O)Nc3ccccc3)cc21	60%
CCOC(=O)c1cnc2c(Cl)cc(Cl)cc2c1Nc1ccccc1OC	57%
Cc1ccc(NC(=O)C2CCCN2S(=O)(=O)c2ccc3nc(-c4ccccc4)[nH]c3c2)cc1F (stereo not given)	71%
Cn1c(=O)c2c(-c3ccccc3Cl)n(Cc3ccc(Cl)cc3)cc2n(C)c1=O	60%
Cc1nc2ccn(Cc3ccco3)c(=O)c2cc1C(=O)NCc1ccccc1F	86%
CC(=O)N1c2ccccc2C(=O)C1N1CCN(c2ccccc2)CC1 (stereo not given)	85%
Cc1cc(-c2nc3ncccc3o2)ccc1NC(=O)COc1ccc(C(C)(C)C)cc1	32% (active)
Cc1ccc(OCCn2nnc3sc4c(c3c2=O)CCC(C)C4)cc1 (stereo not given)	54%
CCOc1cc(CNC(=O)CN2CCSc3ccccc32)cc(OCC)c1OCC	85%
CC(C)N(C(=O)c1cc2c(Cl)nc3ccccc3c2s1)C1CCCCC1	16% (active)
Cc1ccc(CNC(=O)Cn2c(SCC(=O)Nc3ccc(F)cc3)nc3ccccc32)cc1	126%
COc1cc(NC(=O)Cn2nc(C(F)(F)F)c3c2CCC3)cc(OC)c1OC	130%

SMILES	survival
Cc1ccc(-c2nc3cc(NC(=O)c4cc5ccccc5o4)ccc3o2)cc1	72%
O=C(Cn1c(=O)c2cccn2c2ccccc21)NCCc1ccccc1	62%
COc1cccc(CNS(=O)(=O)c2cc3[nH]c(=O)c(=O)[nH]c3cc2C)c1	67%
CCOCCc1nn2c(=O)cc(COC(=O)COc3ccc(C)c(C)c3)nc2s1	89%
Cc1ccc(CNC(=O)CCCn2c(=O)[nH]c3ccc(Br)cc3c2=O)cc1	87%
Cc1ccc(CCNC(=O)CCCn2c(=O)c3ccccc3n(Cc3ccccc3C)c2=O)cc1	88%
COc1ccc(CCNC(=O)c2c(C)nn(-c3ccc(F)cc3)c2-n2cccc2)cc1OC	74%
COc1ccc(-c2nc3scc(CCNS(=O)(=O)c4ccccc4F)n3n2)cc1	90%
CSc1ccc(CCNC(=O)c2cc3c(-c4ccccc4F)nn(C)c3s2)cc1	55%
Cc1cccc(NC(=O)CS(=O)(=O)c2cccc3nsnc23)c1	74%
O=C(c1ccco1)N1CCN(C(c2ccccc2)c2nnnn2Cc2ccccc2)CC1 (stereo not given)	88%
Cc1cccc(N2CCN(C(=O)Cc3c(C(=O)O)c(C)cn3C)CC2)c1C	96%
O=c1oc2ccc3ccccc3c2cc1-c1nnc(Nc2ccc(F)cc2)s1	78%
Cc1ccc(CN2CCSc3ccc(C(=O)N4CCN(c5cc(C)ccc5C)CC4)cc32)cc1	25% (active)
COc1ccccc1NC(=O)CN1C(=O)c2cccc3cccc1c23	62%
CCCC1N=C2c3ccccc3N=C(SCC(=O)NCCc3ccc(Cl)cc3)N2C1=O (stereo not given)	93%
CC(=O)c1ccc(NC(=O)c2cc3c(=O)oc4ccc(C)cc4c3s2)cc1	106%
CCn1cc2nc(SCc3cccc(C(F)(F)F)c3)n(Cc3ccc(Cl)cc3)c(=O)c2n1	124%
COc1ccc(-n2nc(C(=O)Nc3ccc(Br)cc3C)c3c4ccccc4n(C)c3c2=O)cc1	97%
O=c1oc2ccccc2c(N2CCN(c3ccccc3F)CC2)c1CN1CCCC1	89%

SMILES	survival
O=C(Nc1ccccc1C(F)(F)F)c1cc(-c2ccc3c(c2)OCCO3)on1	117%
COc1cccc(CNC(=O)CSc2c3c(nc4ccc(Cl)cc24)CCCC3)c1OC	62%
Cc1cccc(N2CCN(C(=O)c3cnn(-c4ccc(F)cc4F)c3C3CCN(C(=O)OC(C)(C)C)CC3)CC2)c1C	82%
CCOC(=O)C1CCCN(C(=O)Cn2ncc3c([nH]c4ccc(C)cc43)c2=O)C1 (stereo not given)	81%
COc1ccc(C2CC(=O)c3cc(-c4nc(-c5ccc(Cl)cc5)cs4)c(=O)[nH]c3C2)cc1OC (stereo not given)	59%
Cc1nnc(SCc2ccccc2)c2cc3sccc3n12	53%
CCN(CC)c1ccc(CNCCCSc2nnnn2C)cc1	88%
CCc1ccc(CN(Cc2ccco2)C(=O)c2ccc(OC)cc2)cc1	52% (active)
Cc1cccc2cc(CN(CCO)S(=O)(=O)c3ccc(Cl)cc3)c(=O)[nH]c12	82%
Cc1ccc(Nc2c(-c3cccc(Cl)c3)nc3cccc(C)n23)cc1	49%
CCc1ccc(CSc2nc(-c3ccc(OC)cc3)nc3c2Cc2c(CO)cnc(C)c2O3)cc1	72%
COc1ccc(-c2nc3ccccc3o2)cc1NC(=O)c1ccc(-c2ccc(Br)cc2)o1	43% (active)
O=C(Nc1nc2ccc(Cl)cc2s1)c1cc(=O)c2ccccc2o1	32% (active)
Cc1ccc(Cl)cc1N1CCN(C(=O)C2CCCN(Cc3nc(-c4cccc(Cl)c4)oc3C)C2)CC1 (stereo not given)	66%
O=C(Nc1ccccc1C(F)(F)F)N1CCN(c2ccc3nnc(-c4ccc(F)cc4)n3n2)CC1	58%
COc1ccc(-c2cc(C(F)(F)F)nc(NCCc3ccccc3)n2)cc1OC	63%
Cc1ccc2nc(-c3ccc(Cl)c(NC(=O)c4ccc(Br)o4)c3)oc2c1	48%
Cc1cc(SCCN2CCOCC2)nc2ccccc12	68%
O=C(Cn1nnc2sc3c(c2c1=O)CCCC3)Nc1ccc(F)c(Cl)c1	36% (active)
CC(C)n1c(SCc2ccccc2)nnc1C1CCCN(CC(N)=O)C1 (stereo not given)	96%
